BAZ2B block – inhibitors of human BAZ2B bromodomain. AlphaScreen BAZ2B-H3K14Ac peptide displacement. Potency, µM (series often up to 114 µM), for the others: at the highest dose activity change, negative = inhibition, actives largely listed as inhibitors. 360,000 compounds, 4.4% hits. AID 504333; note: % is set by controls: 0 for no effect and ±100 for the full control effect; nearly all actives have a fitted effect of over 60% in size
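BAZ2B (50 nM) with biotin-H3(5-23)K14Ac peptide (50 nM) in PBS pH 7.4, 0.01% Tween-20, preformed 30 min, then compound 30 min at room temperature; top concentration 110uM. AlphaScreen streptavidin donor/nickel chelate acceptor beads (10 ug/mL final), 20 min dark, signal read.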
JMJD2A Tudor inh – JMJD2A Tudor domain (human) inhibition; O75164; AlphaScreen JMJD2A-Tudor / H3K4me3 peptide binding; Potency, µM (titrated, usually from 114 µM), inactives show at the highest dose activity change, negative = inhibition, actives largely listed as inhibitors; 390,000 compounds, 4.4% hits; note: % is set by controls: 0 for no effect and ±100 for the full control effect; nearly all actives have a fitted effect of over 50% in size
HP1b chromo inh – inhibitors of HP1-beta chromodomain binding to methylated histone tails | P83916 | AlphaScreen HP1-beta / biotin-H3K9me3 peptide binding | Potency, µM (series often up to 114 µM), for the others: top-dose activity change, negative = inhibition, hits mostly inhibitors | 390,000 compounds, 0.56% hits | AID 540317; note: nearly all actives have a fitted effect of over 70% in size
Target sequence (P83916 whole entry, looked up): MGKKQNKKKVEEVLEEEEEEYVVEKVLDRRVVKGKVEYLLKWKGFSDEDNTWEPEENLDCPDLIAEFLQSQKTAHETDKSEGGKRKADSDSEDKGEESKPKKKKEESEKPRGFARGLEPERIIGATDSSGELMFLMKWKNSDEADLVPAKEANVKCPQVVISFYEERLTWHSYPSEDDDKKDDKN
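HP1-beta protein (50 nM final) preincubated 30 min at room temperature with biotinylated H3(1-18)K9me3 peptide (50 nM) in PBS pH 7.4, 0.01% Tween-20, then compound added for 30 min. AlphaScreen streptavidin donor/nickel chelate acceptor beads (10 ug/mL final), 30 min dark, luminescence read.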
G9a block – blocks human histone lysine methyltransferase G9a; G9a H3K9 monomethylation, AlphaScreen, 2 h; Potency, µM (doses to about 102 µM), for the others: at the highest dose activity, negative = inhibition, most hits filed as inhibitors; 350,000 compounds, 8.8% hits; AID 504332; note: % is set by controls: 0 for no effect and ±100 for the full control effect; nearly all actives have a fitted effect of over 75% in size
Target sequence (Q96KQ7 913-1193 limits assumed): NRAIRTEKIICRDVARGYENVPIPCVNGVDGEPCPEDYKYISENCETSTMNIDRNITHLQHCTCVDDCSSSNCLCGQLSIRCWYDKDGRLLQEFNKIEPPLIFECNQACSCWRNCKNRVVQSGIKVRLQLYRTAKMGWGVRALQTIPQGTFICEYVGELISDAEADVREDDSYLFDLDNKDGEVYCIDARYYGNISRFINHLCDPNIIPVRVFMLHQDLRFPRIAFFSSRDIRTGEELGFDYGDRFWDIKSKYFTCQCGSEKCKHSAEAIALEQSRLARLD
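Enzyme 20 nM + cpd, 15 min RT; add b-H3K9 pep 500 nM / SAM 20 uM; 2 h RT; anti-H3K9me1 Ab 0.5 ug/mL + SA donor / anti-rabbit acceptor beads 20 ug/mL each, 10 min; AlphaScreen read.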
PLK1 PBD inh – inhibitors of human PLK1 polo-box domain binding; P53350; Plk1 PBD binding of FITC phosphopeptide, fluorescence polarization; Potency, µM, without a hit: max response, negative = inhibition, most hits filed as inhibitors; 360,000 compounds, 2.8% hits; AID 720504; note: series mostly up to about 57 µM; % is set by controls: 0 for no effect and ±100 for the full control effect; nearly all actives have a fitted effect of over 65% in size
12-LOX inh – ALOX12 (human) lipoxygenase inhibition | P18054 | purified 12hLO, xylenol orange hydroperoxide absorbance | 580,000 compounds, 1.1% hits | Potency, µM (doses to about 108 µM), for inactives: at the top dose activity change, negative = inhibition, most hits filed as inhibitors; note: % is set by controls: 0 for no effect and ±100 for the full control effect
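Purified human 12hLO at 150 nM in 25 mM Hepes, 0.01% Triton X-100, pH 7.0, preincubated 15 min at room temperature with compound. Reaction started with 40 uM arachidonic acid, 30 min at room temperature. Hydroperoxide measured by Fe-xylenol orange, 573/405 nm absorbance ratio.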
An asterisk follows results filed as active; [ ] = dose if it differs, or a comment. Only some compounds are listed: those with a hit (about 9% of all), similar ones and a draw of the others. Calls come from the whole dose curve; as a rule, active = well fitted curve in the direction sought with a large enough effect; inconclusive = small, poorly fitted or top-dose-only effect, or another doubt; inactive = no such curve, though single readings can be large; an effect the other way counts as inactive or inconclusive. Potency is the fitted concentration of half-maximal effect.

How did Cn1c(CNC(=O)CSc2n[nH]c(-c3ccccc3)n2)nc2ccccc21 do in these assays?
BAZ2B block: 2%; JMJD2A Tudor inh: -15%; HP1b chromo inh: 17%[57 µM]; G9a block: -8%[59 µM]; 12-LOX inh: -10%

How did Cc1cccc(NC(=O)C2(c3ccccc3)CCCC2)c1 do in these assays?
12-LOX inh: 7%

What do the screens show for `COc1ccc(-c2nc3cnc(Oc4ccccc4)nc3n(C3CC3)c2=O)cc1`?
G9a block: 2%[12.7 µM]; 12-LOX inh: 132%

What do the screens show for `NNS(=O)(=O)c1ccc2c(c1)Cc1cc(S(=O)(=O)NN)ccc1-2`?
BAZ2B block: -7%; JMJD2A Tudor inh: -13%; HP1b chromo inh: 11%; G9a block: 7.9µM*; PLK1 PBD inh: -23%; 12-LOX inh: inconclusive

Results for Cc1ccc(-n2nnnc2SCC(=O)Nc2ccc3c(c2)COC3=O)cc1C ?
BAZ2B block: 9%; JMJD2A Tudor inh: -6%; HP1b chromo inh: 48%; G9a block: -2%[59 µM]; PLK1 PBD inh: -15%; 12-LOX inh: 54%

What do the screens show for `CC(C)Oc1ccccc1C1CC(=O)Nc2cc3c(cc21)OCCO3` (configuration not stated)?
BAZ2B block: 50µM*; JMJD2A Tudor inh: inconclusive; HP1b chromo inh: -11%; G9a block: -9%[59 µM]; PLK1 PBD inh: -7%; 12-LOX inh: inconclusive

How did CN(C)CCNC(=O)c1cc2c(=O)n(C)c3ccccc3c2n1C do in these assays?
BAZ2B block: 12%; JMJD2A Tudor inh: -4%; HP1b chromo inh: 54%; G9a block: inconclusive; PLK1 PBD inh: -4%; 12-LOX inh: 0%

How did COC(=O)c1cc(NC(=O)c2ccc(OC)cc2)c(=O)oc1C do in these assays?
BAZ2B block: -2%; JMJD2A Tudor inh: -16%[11.4 µM]; HP1b chromo inh: 1%; G9a block: -26%; PLK1 PBD inh: inconclusive; 12-LOX inh: 0%

How did COc1ccc2cc(-c3cccnc3)ncc2c1 do in these assays?
BAZ2B block: -38%; JMJD2A Tudor inh: -18%; HP1b chromo inh: 16%; G9a block: -34%[0.501 µM]; PLK1 PBD inh: -22%; 12-LOX inh: inconclusive

Results for N#CC1=C2N=C(N)c3ccccc3N2C2=C(C(=O)CCC2)C1c1ccc(F)cc1 (configuration not stated) ?
BAZ2B block: -35%; JMJD2A Tudor inh: inconclusive; HP1b chromo inh: 3%; G9a block: -35%; PLK1 PBD inh: 0%; 12-LOX inh: 13%

What do the screens show for `CC(=O)Nc1ccc(CNc2nc(NC(C)C)nc3cc(-c4ccccc4)sc23)cc1`?
PLK1 PBD inh: 1%; 12-LOX inh: 45µM*

How did COc1cc2c(cc1OC)-c1n[nH]c(=S)n1C(C)(C)C2 do in these assays?
BAZ2B block: -3%; JMJD2A Tudor inh: 40µM*; HP1b chromo inh: 41%; G9a block: 4µM*; PLK1 PBD inh: inconclusive; 12-LOX inh: -28%

How did O=C(NCc1ccco1)c1nc2ccccc2s1 do in these assays?
BAZ2B block: -5%; JMJD2A Tudor inh: -34%; HP1b chromo inh: 12%; G9a block: -16%[12.7 µM]; PLK1 PBD inh: -5%; 12-LOX inh: 17%

Results for O=C(Nc1ccc(-c2nnn(CC(=O)N3CCN(C(=O)c4ccco4)CC3)n2)cc1)c1ccc(F)cc1 ?
BAZ2B block: 79µM*; JMJD2A Tudor inh: -5%[11.4 µM]; HP1b chromo inh: 54%; G9a block: 56µM*; PLK1 PBD inh: -6%; 12-LOX inh: inconclusive

Results for Cc1cc(C(F)(F)F)c(C#N)c(N2CCOCC2)n1 ?
BAZ2B block: 9%; JMJD2A Tudor inh: 28µM*; HP1b chromo inh: -8%; G9a block: 12%; PLK1 PBD inh: 3.4µM*; 12-LOX inh: -17%

What do the screens show for `CCOC(=O)c1c(NC(=O)Cn2nnc(-c3ccccc3)n2)sc(CC)c1C`?
12-LOX inh: 13µM*

Results for CC(C)Cn1c(-c2cc(Br)ccc2F)nc2c1c(=O)[nH]c(=O)n2CC(C)C ?
BAZ2B block: -13%; JMJD2A Tudor inh: -29%; HP1b chromo inh: 4%; G9a block: 15%; PLK1 PBD inh: 0%; 12-LOX inh: inconclusive

How did O=C(NC(=S)NC1CCCc2ccccc21)c1ccc(F)cc1 (configuration not stated) do in these assays?
BAZ2B block: inconclusive; JMJD2A Tudor inh: 79µM*; HP1b chromo inh: -12%; G9a block: -22%; PLK1 PBD inh: inconclusive; 12-LOX inh: 18µM*

What do the screens show for `COc1ccc(N(C(=O)c2ccn[nH]2)C(C(=O)NC(C)(C)C)c2ccc(F)cc2)cc1` (configuration not stated)?
BAZ2B block: 7%; JMJD2A Tudor inh: -11%; HP1b chromo inh: 20%; G9a block: 1%[59 µM]; PLK1 PBD inh: -6%; 12-LOX inh: 33%

What do the screens show for `CC1(CCc2ccccc2)NC(=S)N(c2ccc(Cl)cc2)N1` (configuration not stated)?
BAZ2B block: 79µM*; JMJD2A Tudor inh: inconclusive; HP1b chromo inh: 34%; G9a block: 10µM*; PLK1 PBD inh: -13%; 12-LOX inh: inconclusive

How did Cc1cc(C(C#N)c2cccc(Cl)c2)n2ncnc2n1 (configuration not stated) do in these assays?
BAZ2B block: inconclusive; JMJD2A Tudor inh: inconclusive; HP1b chromo inh: -6%; G9a block: 8.9µM*; PLK1 PBD inh: -29%; 12-LOX inh: 180%

How did COc1ccccc1CN(Cc1cc2c(C)ccc(C)c2[nH]c1=O)Cc1nnnn1Cc1ccco1 do in these assays?
BAZ2B block: -33%; JMJD2A Tudor inh: -22%; HP1b chromo inh: 14%; G9a block: 13µM*; PLK1 PBD inh: -10%; 12-LOX inh: inconclusive

What do the screens show for `C=CCOc1ccccc1CN1CCCN(C)CC1`?
BAZ2B block: 71µM*; JMJD2A Tudor inh: 10µM*; HP1b chromo inh: inconclusive; G9a block: 8.9µM*; PLK1 PBD inh: -14%; 12-LOX inh: -8%

What do the screens show for `O=[N+]([O-])c1cc(/C=N/N/C(=N/c2ccccn2)c2ccccn2)ccc1O`?
BAZ2B block: 32µM*; JMJD2A Tudor inh: 79µM*; HP1b chromo inh: -7%; G9a block: 50µM*; PLK1 PBD inh: inconclusive; 12-LOX inh: 43%

How did O=C(Nc1cccc(-c2ccc(N3CCCCC3)nn2)c1)c1ccc(Br)o1 do in these assays?
BAZ2B block: -6%; JMJD2A Tudor inh: -15%; HP1b chromo inh: 7%; G9a block: 28µM*; PLK1 PBD inh: -6%; 12-LOX inh: inconclusive

What do the screens show for `Cc1cnc(NC(=O)CN2C(=O)C3CC=CCC3C2=O)s1` (configuration not stated)?
JMJD2A Tudor inh: 56µM*; HP1b chromo inh: 5%; G9a block: 6%[59 µM]; PLK1 PBD inh: -7%; 12-LOX inh: -29%

What do the screens show for `CCN(C(=S)Nc1cccnc1)c1cccc2ccccc12`?
BAZ2B block: inconclusive; JMJD2A Tudor inh: -27%; HP1b chromo inh: -11%; G9a block: inconclusive; PLK1 PBD inh: 27µM*; 12-LOX inh: 0%

Source: PubChem BioAssay (National Center for Advancing Translational Sciences (NCATS))
